Test results as given in PubChem BioAssay (NCI).
This is part of a sample that, as a whole, favours compounds with a hit. Of some 79,000 tested, about 15% had one in any assay. A number with no mark means an inactive call. The source made the active and inactive calls. Rule as the data show it: active = growth inhibition above about 70%; inactive = the rest.

Test: NCI Yeast Anticancer Drug Screen. Data for the bub3 strain (AID 167)
Conditions: S. cerevisiae bub3 mutant strain, at 100.0 µM, active compounds read high
Summary of the method: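 Inhibition values come from growth of compound-treated mutant yeast normalised to vehicle-treated controls.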
In the case of `CC(=O)[O][Bi]([c]1ccccc1)[c]1ccccc1`, the growth inhibition is reported as 94% (active). For `CC1=C(SCCO)C(=O)c2ccccc2C1=O`, the growth inhibition was 29%. With `C/C(=N\O)C1CC2C=C(C#N)C1N(Cc1ccccc1)C2` (stereo not drawn) the growth inhibition was -5%. For `CC(Br)C(=O)c1ccc2cc(Br)c3ccccc3c2c1` (stereo not drawn), the growth inhibition was -3%. In the case of `Nc1nc(-c2cccnc2)cc(-c2cc(-c3cccnc3)nc(N)n2)n1`, the growth inhibition is reported as -10%. With `CC(C)=CC(=O)O[C@@H]1CC(C)(C)CC2C3=CCC4[C@]56CC[C@](O)(OC5)C(C)(C)C6CC[C@@]4(C)C3(C)CC[C@]21C(=O)O` (stereo partly drawn) the growth inhibition was 92% (active). `CCC(C)COC(=O)c1ccc(N=Cc2ccc(C=Nc3ccc(C(=O)OCC(C)CC)cc3)cc2)cc1` (stereo not drawn) showed a growth inhibition of 10%. For `Oc1cccc2c(Cl)ccnc12`, the growth inhibition was 97% (active). For `O=C(O)c1cccc(-c2c3ccc(=O)cc-3oc3cc(O)ccc23)c1`, the growth inhibition was 92% (active). `CN(CCc1ccccn1)c1ccc2c(c1)Cc1ccccc1-2` gave a growth inhibition of 20%. Compound `Cc1cc(S(=O)(=O)/N=C(/NN)NNc2cccc(C(F)(F)F)n2)c(S)cc1Cl` has a growth inhibition of 12%. In the case of `O=C1C2C(C(=O)N1c1ccc(OCc3ccccc3)cc1)C1c3ccccc3C2C2CCCCN21` (stereo not drawn), the growth inhibition is reported as 88% (active). With `Nc1ccccc1CC(O)C(=O)O` (stereo not drawn) the growth inhibition was 92% (active). For `O=C(O)C1CCCCC1c1c2ccc(=O)c(O)c-2oc2c(O)c(O)ccc12` (stereo not drawn), the growth inhibition was 86% (active). In the case of `Cc1ccc2ccc(O)cc2c1`, the growth inhibition is reported as 88% (active). Work on `O=C1C(=O)c2ccccc2C=C1[N+](=O)[O-]` yielded a growth inhibition of 49%. With `COC(=O)c1ccc(NCC2=CC(=O)C=CC2=O)cc1O` the growth inhibition was 93% (active). With `C(CCSC1=NCCN1)CSC1=NCCN1` (tested in a mixture with another compound) the growth inhibition was 98% (active). For `N#Cc1c(N)[nH]c2ccc(Sc3ccccc3)cc12`, the growth inhibition was 96% (active). With `CCNc1nnc(CSc2nc(-c3ccccc3)c(-c3ccccc3)[nH]2)s1` the growth inhibition was 82% (active). `CC[C@@]1(O)C(=O)OCc2c1cc1n(c2=O)Cc2cc3c(N)cccc3nc2-1` showed a growth inhibition of -30%.

Test: NCI Yeast Anticancer Drug Screen. Data for the wt2 strain (AID 169);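 also: 0% = growth of vehicle-treated yeast cultures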
Conditions: S. cerevisiae wt2 strain growth inhibition; at 1.2 µM; active compounds read high
Summary of the method: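 Against vehicle-treated controls, the growth of yeast exposed to each compound was compared, and the inhibition was recorded.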
In the case of `S=C(S)NN1CCOCC1`, the growth inhibition is reported as 64%. `COc1cc2c3c(cccc3c1)C(=O)N(CCN(C)C)C2=O` gave a growth inhibition of -2%. With `COC(=O)C1=C(C)NC(C)=C(C(=O)OCCCN2CCC(c3ccccc3)(c3ccccc3)CC2)C1c1cccc([N+](=O)[O-])c1` (stereo not drawn) the growth inhibition was -4%. For `Cc1ccc(CCC2=CCCc3c2ccc2ccccc32)cc1`, the growth inhibition was -3%. In the case of `CNC(=O)OCc1c(COC(=O)NC)c(-c2ccc(Cl)c(Cl)c2)n2c1CCC2`, the growth inhibition is reported as -14%. With `Clc1ccccc1C1OC1c1ccccc1Cl` (stereo not drawn) the growth inhibition was -49%. In the case of `O=[N+]([O-])c1cc(CCl)ccc1CCl`, the growth inhibition is reported as 3%. `S=c1[nH]nc(Nc2ccc(Cl)cc2)s1` showed a growth inhibition of 1%. Compound `BrCc1cccc2ccc3cccc(CBr)c3c12` has a growth inhibition of -2%. For `O=C1c2ccccc2-c2nc3ccccc3nc21`, the growth inhibition was -25%. Work on `CCCCCCCCCCCCCCCCCCNC` yielded a growth inhibition of -35%. `CC[n+]1ccc2c(C)c3[nH]c4ccc(O)cc4c3c(C)c2c1` showed a growth inhibition of -5%. `Cc1ccc(-n2cc(-c3ccc(Cl)cc3)c(C#N)c2N)cc1` gave a growth inhibition of -1%. Compound `CC(=O)[O][Bi]([c]1ccccc1)[c]1ccccc1` has a growth inhibition of 4%. In the case of `CC1=C(SCCO)C(=O)c2ccccc2C1=O`, the growth inhibition is reported as -2%. For `C/C(=N\O)C1CC2C=C(C#N)C1N(Cc1ccccc1)C2` (stereo not drawn), the growth inhibition was -1%. Compound `CC(Br)C(=O)c1ccc2cc(Br)c3ccccc3c2c1` (stereo not drawn) has a growth inhibition of -3%. Work on `Oc1cccc2c(Cl)ccnc12` yielded a growth inhibition of 38%. `Cc1cc(S(=O)(=O)/N=C(/NN)NNc2cccc(C(F)(F)F)n2)c(S)cc1Cl` showed a growth inhibition of 0%. For `O=C1C2C(C(=O)N1c1ccc(OCc3ccccc3)cc1)C1c3ccccc3C2C2CCCCN21` (stereo not drawn), the growth inhibition was -3%. In the case of `Nc1ccccc1CC(O)C(=O)O` (stereo not drawn), the growth inhibition is reported as 2%. With `O=C(O)C1CCCCC1c1c2ccc(=O)c(O)c-2oc2c(O)c(O)ccc12` (stereo not drawn) the growth inhibition was -32%. Compound `O=C1C(=O)c2ccccc2C=C1[N+](=O)[O-]` has a growth inhibition of 2%. In the case of `C(CCSC1=NCCN1)CSC1=NCCN1` (tested in a mixture with another compound), the growth inhibition is reported as -2%. With `N#Cc1c(N)[nH]c2ccc(Sc3ccccc3)cc12` the growth inhibition was 0%. For `CC[C@@]1(O)C(=O)OCc2c1cc1n(c2=O)Cc2cc3c(N)cccc3nc2-1`, the growth inhibition was -16%.

Same assay, conditions: S. cerevisiae wt2 strain growth inhibition; at 3.7 µM; active compounds read high
`S=C(S)NN1CCOCC1` gave a growth inhibition of 31%. `COc1cc2c3c(cccc3c1)C(=O)N(CCN(C)C)C2=O` gave a growth inhibition of 1%. `COC(=O)C1=C(C)NC(C)=C(C(=O)OCCCN2CCC(c3ccccc3)(c3ccccc3)CC2)C1c1cccc([N+](=O)[O-])c1` (stereo not drawn) gave a growth inhibition of 25%. For `Cc1ccc(CCC2=CCCc3c2ccc2ccccc32)cc1`, the growth inhibition was -5%. In the case of `CNC(=O)OCc1c(COC(=O)NC)c(-c2ccc(Cl)c(Cl)c2)n2c1CCC2`, the growth inhibition is reported as -14%. In the case of `Clc1ccccc1C1OC1c1ccccc1Cl` (stereo not drawn), the growth inhibition is reported as -71%. For `O=[N+]([O-])c1cc(CCl)ccc1CCl`, the growth inhibition was 15%. Compound `S=c1[nH]nc(Nc2ccc(Cl)cc2)s1` has a growth inhibition of 9%. For `BrCc1cccc2ccc3cccc(CBr)c3c12`, the growth inhibition was -5%. Work on `O=C1c2ccccc2-c2nc3ccccc3nc21` yielded a growth inhibition of -22%. Compound `CCCCCCCCCCCCCCCCCCNC` has a growth inhibition of -17%. For `CC[n+]1ccc2c(C)c3[nH]c4ccc(O)cc4c3c(C)c2c1`, the growth inhibition was -6%. Compound `Cc1ccc(-n2cc(-c3ccc(Cl)cc3)c(C#N)c2N)cc1` has a growth inhibition of -1%. With `CC(=O)[O][Bi]([c]1ccccc1)[c]1ccccc1` the growth inhibition was 4%. Compound `CC1=C(SCCO)C(=O)c2ccccc2C1=O` has a growth inhibition of 0%. Compound `C/C(=N\O)C1CC2C=C(C#N)C1N(Cc1ccccc1)C2` (stereo not drawn) has a growth inhibition of -2%. In the case of `CC(Br)C(=O)c1ccc2cc(Br)c3ccccc3c2c1` (stereo not drawn), the growth inhibition is reported as -1%. In the case of `Oc1cccc2c(Cl)ccnc12`, the growth inhibition is reported as 97% (active). Compound `Cc1cc(S(=O)(=O)/N=C(/NN)NNc2cccc(C(F)(F)F)n2)c(S)cc1Cl` has a growth inhibition of -2%. In the case of `O=C1C2C(C(=O)N1c1ccc(OCc3ccccc3)cc1)C1c3ccccc3C2C2CCCCN21` (stereo not drawn), the growth inhibition is reported as -4%. For `Nc1ccccc1CC(O)C(=O)O` (stereo not drawn), the growth inhibition was 6%. `O=C(O)C1CCCCC1c1c2ccc(=O)c(O)c-2oc2c(O)c(O)ccc12` (stereo not drawn) showed a growth inhibition of -23%. In the case of `O=C1C(=O)c2ccccc2C=C1[N+](=O)[O-]`, the growth inhibition is reported as 6%. Work on `C(CCSC1=NCCN1)CSC1=NCCN1` (tested in a mixture with another compound) yielded a growth inhibition of 10%. With `N#Cc1c(N)[nH]c2ccc(Sc3ccccc3)cc12` the growth inhibition was 1%. Compound `CC[C@@]1(O)C(=O)OCc2c1cc1n(c2=O)Cc2cc3c(N)cccc3nc2-1` has a growth inhibition of -9%.
